Data from PubChem BioAssay (Tox21).
A number with no mark means an inactive call. Inconclusive results are not listed. A call without a number means that no potency is given here. The source made the active and inactive calls. Unless noted, calls follow the shape of the dose curve; as a rule, active = well fitted curve in the direction sought with a large enough effect in the repeat runs; inconclusive = weak or mixed curves; inactive = no such curve, though single readings can be large; an effect the other way counts as inactive or inconclusive.

Columns and labels:
[1] = qHTS assay to identify small molecule antagonists of the androgen receptor (AR) signaling pathway using the MDA cell line in the presence of 0.5 nM R1881 - cell viability counter screen (AID 1259242); also: nearly all actives have a fitted effect of over 45% in size; also: potency is read from the fitted curve at half-maximal effect
Outline: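 Live-cell protease activity was measured by CellTiter-Fluor fluorescence after 30 min. Before that, MDA-kb2 MMTV-luciferase cells had 16 hr at 37C without CO2, exposed to test compounds and 0.5 nM R1881 final.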

[2] = target: Estrogen receptor (Homo sapiens) (UniProt P03372); test: qHTS assay to identify small molecule antagonists of the estrogen receptor alpha (ER-alpha) signaling pathway using the BG1 cell line in the presence of 0.1 nM 17-beta-estradiol (AID 1259244); also: nearly all actives have a fitted effect of over 50% in size; also: potency is read from the fitted curve at half-maximal effect
Estrogen receptor (Homo sapiens), sequence (P03372 whole entry, looked up): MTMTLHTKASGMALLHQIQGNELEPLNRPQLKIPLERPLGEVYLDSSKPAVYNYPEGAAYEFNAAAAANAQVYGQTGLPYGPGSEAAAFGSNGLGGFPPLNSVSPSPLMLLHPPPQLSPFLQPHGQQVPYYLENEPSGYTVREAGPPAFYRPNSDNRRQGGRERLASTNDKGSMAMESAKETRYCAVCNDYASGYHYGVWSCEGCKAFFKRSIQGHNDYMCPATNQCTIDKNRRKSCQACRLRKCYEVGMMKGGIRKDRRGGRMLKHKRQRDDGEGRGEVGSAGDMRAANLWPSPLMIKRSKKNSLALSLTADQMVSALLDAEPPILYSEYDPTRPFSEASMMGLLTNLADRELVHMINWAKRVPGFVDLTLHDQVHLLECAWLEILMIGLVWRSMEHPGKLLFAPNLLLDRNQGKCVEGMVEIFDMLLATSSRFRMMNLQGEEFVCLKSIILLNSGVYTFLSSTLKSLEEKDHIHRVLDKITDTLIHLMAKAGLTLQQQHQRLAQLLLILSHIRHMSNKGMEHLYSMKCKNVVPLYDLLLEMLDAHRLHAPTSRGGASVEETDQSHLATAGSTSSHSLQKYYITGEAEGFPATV
Outline: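 Luciferase luminescence (ONE-Glo, 30 min at room temperature) was read after 22 hr at 37C exposure to compounds plus 17beta-estradiol at 0.1 nM final. Cells were VM7Luc4E2 with endogenous ER-alpha and an ERE-driven luciferase, pre-cultured 5 days in hormone-depleted medium.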

[3] = qHTS assay to identify small molecule HDAC inhibitors (AID 1259364); also: top concentration of the series differs between compounds; nearly all actives have a fitted effect of over 45% in size
Outline: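 Luminescence read after 30 min room-temperature HDAC-Glo incubation measures cellular class I/II HDAC activity. Compounds were applied for 2 hr at 37 C to HCT-116 wild-type cells seeded the day before.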

[4] = qHTS assay to identify small molecule HDAC inhibitors - cell viability counter screen (AID 1259365); also: nearly all actives have a fitted effect of over 50% in size; also: potency is read from the fitted curve at half-maximal effect
Outline: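 Following a 2hr exposure of overnight-plated wild-type HCT-116 cells to DMSO-delivered compounds, CellTiter-Glo was added and luminescence recorded after 30min at room temperature.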

[5] = qHTS assay to identify small molecule agonists of the sonic hedgehog signaling (Shh) pathway - cell viability counter screen (AID 1259366); also: nearly all actives have a fitted effect of over 50% in size; also: potency is read from the fitted curve at half-maximal effect
Outline: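 After a 4hr attachment at 37C, NIH/3T3 cells bearing an integrated Gli1-driven luciferase reporter were dosed with compounds. Treatment lasted 24hr, with the final hour including CellTiter-Fluor for a fluorescence viability measurement.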

[6] = qHTS assay to identify small molecule agonists of the sonic hedgehog signaling (Shh) pathway (AID 1259368; calls by dose curve;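 also: NIH/3T3-derived 3T3Gli1-Luc cells carrying a stable Gli1-driven firefly luciferase reporter; series mostly up to about 92 µM; nearly all actives have a fitted effect of over 15% in size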)
Outline: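 Luminescence was read after 30 min at room temperature with luciferase reagent. Before that, 3T3Gli1-Luc cells (NIH/3T3 clone, stable Gli1-Luc reporter; 2,000/well) were exposed to compounds for 24 hr at 37C, 5% CO2, compounds being added 4 hr post-plating.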

[7] = qHTS assay to identify small molecule antagonists of the sonic hedgehog signaling (Shh) pathway - cell viability counter screen (AID 1259367); also: nearly all actives have a fitted effect of over 55% in size; also: potency is read from the fitted curve at half-maximal effect
Outline: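 Tox21 library chemicals were tested on a Gli1-Luc NIH/3T3 clone (2,000 cells/well) stimulated by conditioned medium; viability was quantified as fluorescence from CellTiter-Fluor reagent added at 23 hr.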

[8] = qHTS assay to identify small molecule antagonists of the sonic hedgehog signaling (Shh) pathway (AID 1259369; calls by dose curve; also: nearly all actives have a fitted effect of over 45% in size; also: potency is read from the fitted curve at half-maximal effect)
Outline: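 Antagonist mode: compound added to 3T3 Gli1-Luc cells followed by conditioned-medium stimulation, 24 h at 37 C, 5% CO2. Inhibition taken as loss of Gli1-driven luciferase luminescence.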

COc1ccc(OC)c(C=O)c1
Potency [1]: inactive
Potency [2]: inactive
Potency [3]: inactive
Potency [4]: inactive
Potency [5]: inactive
Potency [6]: inactive

Oc1ccc(I)cc1
Potency [1]: inactive
Potency [2]: inactive
Potency [3]: inactive
Potency [4]: inactive
Potency [5]: inactive
Potency [6]: inactive

CC(C)CC(C)N (stereo not drawn)
Potency [1]: inactive
Potency [2]: inactive
Potency [3]: inactive
Potency [4]: inactive
Potency [5]: inactive
Potency [7]: inactive
Potency [6]: inactive
Potency [8]: inactive

COC[C@H](C)N(C(=O)CCl)c1c(C)csc1C
Potency [1]: inactive
Potency [2]: inactive
Potency [3]: inactive
Potency [4]: inactive
Potency [5]: inactive
Potency [7]: inactive
Potency [8]: inactive

CC(=O)c1cc(C(C)(C)C)cc2c1CCC2(C)C
Potency [1]: inactive
Potency [2]: inactive
Potency [3]: inactive
Potency [4]: inactive
Potency [5]: inactive
Potency [7]: inactive
Potency [6]: inactive
Potency [8]: inactive

CC(C)(COCC1CO1)COCC1CO1 (stereo not drawn)
Potency [1]: inactive
Potency [2]: inactive
Potency [3]: inactive
Potency [4]: inactive
Potency [5]: inactive
Potency [7]: inactive
Potency [6]: inactive

COCC(=O)N(c1c(C)cccc1C)[C@H](C)C(=O)OC
Potency [1]: inactive
Potency [2]: inactive
Potency [3]: inactive
Potency [4]: inactive
Potency [5]: inactive
Potency [7]: inactive
Potency [6]: inactive
Potency [8]: inactive

O=C(O)COc1nc(Cl)c(Cl)cc1Cl
Potency [1]: inactive
Potency [2]: inactive
Potency [3]: inactive
Potency [4]: inactive
Potency [5]: inactive
Potency [7]: inactive
Potency [6]: inactive
Potency [8]: inactive

Cc1ccc(OP(=O)(Oc2ccccc2)Oc2ccccc2)cc1
Potency [1]: inactive
Potency [2]: inactive
Potency [3]: inactive
Potency [4]: inactive
Potency [5]: inactive
Potency [7]: inactive
Potency [8]: 17.5 µM (active)

O=[N+]([O-])c1ccc(Oc2ccc(C(F)(F)F)cc2[N+](=O)[O-])cc1
Potency [1]: inactive
Potency [2]: inactive
Potency [3]: inactive
Potency [4]: inactive
Potency [5]: inactive
Potency [7]: inactive
Potency [6]: inactive
Potency [8]: 61.1 µM (active)

Oc1ccccc1Br
Potency [1]: inactive
Potency [2]: inactive
Potency [3]: inactive
Potency [4]: inactive
Potency [5]: inactive
Potency [7]: inactive
Potency [6]: inactive
Potency [8]: inactive

CCCCCCCCCCCCCC[P+](CCCCCC)(CCCCCC)CCCCCC (tested in a mixture with another compound)
Potency [1]: 19.3 µM (active)
Potency [2]: 3.86 µM (active)
Potency [3]: inactive
Potency [4]: 68.6 µM (active)
Potency [5]: 13.7 µM (active)
Potency [7]: 48.6 µM (active)
Potency [6]: inactive
Potency [8]: 0.969 µM (active)

ClCc1ccccc1CCl
Potency [1]: inactive
Potency [2]: inactive
Potency [3]: inactive
Potency [4]: inactive
Potency [5]: inactive
Potency [7]: inactive
Potency [6]: inactive
Potency [8]: inactive

ClC1=C(Cl)[C@]2(Cl)[C@H]3[C@H]([C@H]4C=C[C@H]3C4)[C@@]1(Cl)C2(Cl)Cl
Potency [1]: inactive
Potency [2]: inactive
Potency [3]: inactive
Potency [4]: inactive
Potency [5]: inactive
Potency [6]: inactive

CC(C)OS(C)(=O)=O
Potency [1]: inactive
Potency [2]: inactive
Potency [3]: inactive
Potency [4]: inactive
Potency [5]: inactive
Potency [7]: inactive
Potency [6]: inactive
Potency [8]: inactive

ClCc1ccc(Cl)cc1Cl
Potency [1]: inactive
Potency [2]: inactive
Potency [3]: inactive
Potency [4]: inactive
Potency [5]: inactive
Potency [7]: inactive
Potency [6]: inactive
Potency [8]: inactive

C[C@@H](Oc1ccc(Cl)cc1Cl)C(=O)O
Potency [1]: inactive
Potency [2]: inactive
Potency [3]: inactive
Potency [4]: inactive
Potency [5]: inactive
Potency [7]: inactive
Potency [6]: inactive

CCCN(CC)CC1COC2(CCC(C(C)(C)C)CC2)O1 (stereo not drawn)
Potency [1]: inactive
Potency [2]: inactive
Potency [3]: inactive
Potency [4]: inactive
Potency [5]: inactive
Potency [7]: inactive
Potency [6]: inactive

CC(C)CCCCCCCOP(=O)(Oc1ccccc1)Oc1ccccc1
Potency [1]: inactive
Potency [2]: inactive
Potency [3]: inactive
Potency [4]: inactive
Potency [5]: inactive
Potency [7]: inactive
Potency [6]: inactive

CC(C)CCCCCOC(=O)c1ccccc1C(=O)OCCCCCC(C)C
Potency [1]: inactive
Potency [2]: inactive
Potency [3]: inactive
Potency [4]: inactive
Potency [5]: inactive
Potency [7]: inactive
Potency [6]: inactive

CCCCCCCCCCCCCCC(Br)C(=O)O (stereo not drawn)
Potency [1]: inactive
Potency [2]: inactive
Potency [3]: inactive
Potency [4]: inactive
Potency [5]: inactive
Potency [7]: inactive
Potency [6]: inactive
Potency [8]: inactive

CC1(c2ccc(Oc3ccccc3)cc2)OC(=O)N(Nc2ccccc2)C1=O (stereo not drawn)
Potency [1]: 24.5 µM (active)
Potency [2]: 8.69 µM (active)
Potency [3]: inactive
Potency [4]: inactive

COc1cc(C=O)cc2c1[C@H](COC(N)=O)[C@]1(OC(C)=O)ON2C[C@H]2[C@@H]1N2C(C)=O
Potency [1]: inactive
Potency [2]: 0.154 µM (active)
Potency [3]: inactive
Potency [4]: inactive
Potency [5]: 6.11 µM (active)

Clc1ccc(-c2ccccc2)cc1
Potency [1]: inactive
Potency [2]: inactive
Potency [3]: inactive
Potency [4]: inactive
Potency [5]: inactive
Potency [7]: inactive
Potency [6]: inactive

Nc1ccc(Cl)cc1C(=O)c1ccccc1
Potency [1]: inactive
Potency [2]: inactive
Potency [3]: inactive
Potency [4]: inactive
Potency [5]: inactive
Potency [6]: inactive

Cc1cc(C(F)(C(F)(F)F)C(F)(F)F)ccc1NC(=O)c1cccc(I)c1C(=O)NC(C)(C)CS(C)(=O)=O
Potency [1]: inactive
Potency [2]: inactive
Potency [3]: inactive
Potency [4]: inactive
Potency [5]: inactive
Potency [7]: inactive
